Source: PubChem BioAssay (EPA / NIEHS)
Records with an inconclusive call do not appear. Activity calls are given as the source filed them. How the source made its calls, unless noted: active means hit-call score of the fitted dose curve at least 0.9, where 1 is the maximum; inconclusive means response in the unintended direction; inactive means score below 0.9.

Legend:
[1] = ATG_TAL_CIS: Attagene CIS-FACTORIAL HepG2 Assay for human TAL Basal Promoter (AID 2282966; active means hit-call score of the fitted dose curve at least 0.9, where 1 is the maximum; inactive means score below 0.9;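 further: background control endpoint measuring basal TAL promoter reporter mRNA not a specific factor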); details: HepG2 Attagene cis-factorial TAL promoter reporter; actives raise or lower the signal
Outline: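 Transiently transfected HepG2 (cis-regulated reporter units), 24 h treatment, mRNA read by fluorescent CE after RT-PCR; bidirectional fit, DMSO baseline.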

[2] = biological target: X-box-binding protein 1 (Homo sapiens) (UniProt P17861); assay: ATG_Xbp1_CIS: Attagene CIS-FACTORIAL HepG2 Assay for human X-box Binding Protein 1 (XBP1) (AID 2282972; active means hit-call score of the fitted dose curve at least 0.9, where 1 is the maximum; inactive means score below 0.9); details: HepG2 XBP1 cis-element reporter, Attagene multiplex; actives raise or lower the signal
X-box-binding protein 1 (Homo sapiens), sequence (P17861 whole entry, looked up): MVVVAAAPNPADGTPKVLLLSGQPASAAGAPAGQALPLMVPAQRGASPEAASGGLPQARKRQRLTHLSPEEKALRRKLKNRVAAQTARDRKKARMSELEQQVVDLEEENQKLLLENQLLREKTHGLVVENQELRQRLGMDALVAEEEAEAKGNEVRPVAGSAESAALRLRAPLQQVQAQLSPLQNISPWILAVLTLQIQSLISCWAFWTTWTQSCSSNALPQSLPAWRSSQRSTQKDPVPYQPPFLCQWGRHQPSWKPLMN
Outline: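 Human hepatoma HepG2, cis-element reporter system, 24 h treatment; mRNA quantified by RT-PCR/CE fluorescence; fit relative to DMSO.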

[3] = ATG_M_19_TRANS: Attagene TRANS-FACTORIAL HepG2 Assay for M19 Transcription Factor (Internal Marker) (AID 2282974); details: HepG2 Attagene TRANS-FACTORIAL M19 internal marker reporter
Outline: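 Multiplexed TRANS format: HepG2 liver cells bearing transient GAL4-UAS reporter units, chemical treatment 24 h, reporter transcripts quantified by RT-PCR plus capillary electrophoresis. DMSO defines baseline.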

[4] = ATG_GAL4_TRANS: Attagene TRANS-FACTORIAL HepG2 Assay for GAL4 (Internal Marker) (AID 2282976); details: HepG2 Attagene TRANS GAL4 internal marker reporter
Outline: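 HepG2 cells transiently transfected with multiplexed GAL4-UAS reporter constructs were dosed for 24 h. Reporter mRNA was measured by RT-PCR, 6-FAM primer extension, HpaI digestion and capillary electrophoresis, and gain of signal was fitted relative to DMSO.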

[5] = biological target: Oxysterols receptor LXR-alpha (Homo sapiens) (UniProt Q13133); assay: ATG_LXRa_TRANS: Attagene TRANS-FACTORIAL HepG2 Assay for human Liver X Receptor alpha (LXRa) (AID 2282980); details: HepG2 Attagene TRANS reporter, LXRa transactivation
Oxysterols receptor LXR-alpha (Homo sapiens), sequence (Q13133 whole entry, looked up, the tested form may be a part): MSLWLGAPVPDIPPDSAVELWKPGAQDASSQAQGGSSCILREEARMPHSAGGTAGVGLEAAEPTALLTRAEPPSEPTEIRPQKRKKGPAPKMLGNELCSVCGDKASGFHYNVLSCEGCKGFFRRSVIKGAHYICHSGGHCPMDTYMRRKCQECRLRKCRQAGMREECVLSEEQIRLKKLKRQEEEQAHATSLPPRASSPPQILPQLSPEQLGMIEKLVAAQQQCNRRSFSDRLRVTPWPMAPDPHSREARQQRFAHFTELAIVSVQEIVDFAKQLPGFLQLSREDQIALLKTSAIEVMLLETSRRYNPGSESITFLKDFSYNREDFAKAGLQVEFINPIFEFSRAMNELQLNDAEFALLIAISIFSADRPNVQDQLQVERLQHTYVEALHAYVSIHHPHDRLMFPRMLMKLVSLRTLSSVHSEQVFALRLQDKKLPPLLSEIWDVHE
Outline: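 HepG2 cells were transiently transfected with multiplexed reporter units driven by chimeric LXRa–GAL4 fusion proteins, then dosed for 24 h. Reporter mRNA was quantified by RT-PCR, fluorescent labelling and capillary electrophoresis; gain of signal fitted against DMSO baseline.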

[6] = biological target: Oxysterols receptor LXR-beta (Homo sapiens) (UniProt P55055); assay: ATG_LXRb_TRANS: Attagene TRANS-FACTORIAL HepG2 Assay for human Liver X Receptor beta (LXRb) (AID 2282981); details: HepG2 Attagene TRANS GAL4-LXRb reporter, mRNA
Oxysterols receptor LXR-beta (Homo sapiens), sequence (P55055 whole entry, looked up, the tested form may be a part): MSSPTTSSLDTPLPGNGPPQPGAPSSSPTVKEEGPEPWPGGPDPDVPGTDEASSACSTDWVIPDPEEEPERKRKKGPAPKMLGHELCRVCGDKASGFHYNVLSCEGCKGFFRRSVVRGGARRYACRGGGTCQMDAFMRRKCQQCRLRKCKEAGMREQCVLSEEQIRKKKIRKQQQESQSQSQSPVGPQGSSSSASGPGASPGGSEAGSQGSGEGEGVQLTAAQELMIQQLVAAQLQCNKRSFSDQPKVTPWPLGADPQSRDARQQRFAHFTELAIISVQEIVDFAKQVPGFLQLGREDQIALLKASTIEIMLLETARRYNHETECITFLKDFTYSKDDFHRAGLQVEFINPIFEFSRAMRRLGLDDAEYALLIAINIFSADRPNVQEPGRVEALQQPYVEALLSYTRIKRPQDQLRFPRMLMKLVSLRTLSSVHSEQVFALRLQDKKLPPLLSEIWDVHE
Outline: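 Multiplexed reporter assay, HepG2, 24 h dosing. Fluorescence of labelled RT-PCR products after capillary electrophoresis gives transcript level; positive fitting direction relative to DMSO.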

[7] = biological target: Hepatocyte nuclear factor 4-alpha (Homo sapiens) (UniProt P41235); assay: ATG_HNF4a_TRANS: Attagene TRANS-FACTORIAL HepG2 Assay for human Hepatocyte Nuclear Factor 4 alpha (HNF4a) (AID 2282982); details: HepG2 HNF4a transactivation reporter, mRNA readout
Hepatocyte nuclear factor 4-alpha (Homo sapiens), sequence (P41235 whole entry, looked up, the tested form may be a part): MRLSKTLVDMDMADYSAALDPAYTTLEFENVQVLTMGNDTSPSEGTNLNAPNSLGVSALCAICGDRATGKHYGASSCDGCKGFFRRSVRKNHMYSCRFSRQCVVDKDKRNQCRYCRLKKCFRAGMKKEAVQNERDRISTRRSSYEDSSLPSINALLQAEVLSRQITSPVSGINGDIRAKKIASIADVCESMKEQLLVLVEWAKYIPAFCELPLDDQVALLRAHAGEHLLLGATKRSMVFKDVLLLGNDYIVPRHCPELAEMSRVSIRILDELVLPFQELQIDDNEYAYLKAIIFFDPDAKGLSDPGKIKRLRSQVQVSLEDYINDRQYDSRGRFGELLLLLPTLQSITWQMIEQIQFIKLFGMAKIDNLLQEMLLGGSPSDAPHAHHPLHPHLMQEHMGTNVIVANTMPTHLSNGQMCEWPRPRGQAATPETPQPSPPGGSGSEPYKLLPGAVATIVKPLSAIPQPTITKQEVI
Outline: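 Endpoint reflects transcriptional activation of a GAL4-UAS reporter by an HNF4a-GAL4 chimera in transfected HepG2 cells, 24 h post-dosing. Fluorescence from RT-PCR products separated by capillary electrophoresis; DMSO baseline.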

[8] = ATG_M_32_TRANS: Attagene TRANS-FACTORIAL HepG2 Assay for M32 Transcription Factor (Internal Marker) (AID 2282984); details: HepG2 Attagene TRANS M32 internal marker reporter;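 further: transcript level of a background control reporter unit measured by RT-PCR and capillary electrophoresis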
Outline: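 Internal-marker readout from a multiplexed transcription reporter panel. HepG2 cells were transfected with GAL4-UAS reporter units, treated 24 hours, and reporter transcript levels determined by fluorescence after RT-PCR and capillary separation.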

[9] = biological target: Nuclear respiratory factor 1 (Homo sapiens) (UniProt Q16656); assay: ATG_NRF1_CIS: Attagene CIS-FACTORIAL HepG2 Assay for human Nuclear Respiratory Factor 1 (NRF1) Orphan Gene (AID 2282987; active means hit-call score of the fitted dose curve at least 0.9, where 1 is the maximum; inactive means score below 0.9); details: HepG2 NRF1 cis-element reporter, Attagene multiplex; actives raise or lower the signal
Nuclear respiratory factor 1 (Homo sapiens), sequence (Q16656 whole entry, looked up): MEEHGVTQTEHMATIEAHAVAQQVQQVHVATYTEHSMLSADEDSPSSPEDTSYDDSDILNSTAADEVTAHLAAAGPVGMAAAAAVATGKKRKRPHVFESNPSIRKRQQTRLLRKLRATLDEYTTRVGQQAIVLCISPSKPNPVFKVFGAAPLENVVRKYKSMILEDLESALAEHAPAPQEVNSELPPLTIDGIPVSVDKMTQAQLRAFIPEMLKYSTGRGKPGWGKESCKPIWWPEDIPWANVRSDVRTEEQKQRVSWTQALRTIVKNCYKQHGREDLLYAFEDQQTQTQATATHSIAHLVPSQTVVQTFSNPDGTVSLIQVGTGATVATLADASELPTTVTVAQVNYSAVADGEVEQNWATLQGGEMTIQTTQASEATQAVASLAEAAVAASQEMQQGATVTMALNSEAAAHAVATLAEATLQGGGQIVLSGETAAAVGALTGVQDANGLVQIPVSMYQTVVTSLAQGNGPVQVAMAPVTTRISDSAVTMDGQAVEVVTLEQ
Outline: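 Reporter mRNA induction or loss in HepG2 cells after 24 h dosing; cis-regulated reporter constructs report endogenous transcription-factor activity. Quantified by RT-PCR/capillary electrophoresis fluorescence, DMSO-referenced.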

[10] = ATG_VDRE_CIS: Attagene CIS-FACTORIAL HepG2 Assay for human Vitamin D Receptor Element (VDRE) (AID 2282968; active means hit-call score of the fitted dose curve at least 0.9, where 1 is the maximum; inactive means score below 0.9); details: HepG2 VDRE cis-reporter transcription, actives raise or lower the signal
Outline: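 Compounds were applied for 24 h to HepG2 cells transfected with promoter-regulated reporter units. Total RNA was reverse-transcribed, and reporter amplicons were fluorescently labelled and sized by capillary electrophoresis.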

[11] = biological target: Glucocorticoid receptor (Homo sapiens) (UniProt P04150); assay: ATG_GR_TRANS: Attagene TRANS-FACTORIAL HepG2 Assay for human Glucocorticoid Receptor (GR) (AID 2282978); details: HepG2 Attagene TRANS GR reporter, mRNA transcription;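 further: activators score as hits since higher reporter transcript over DMSO is fitted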
Glucocorticoid receptor (Homo sapiens), sequence (P04150 whole entry, looked up, the tested form may be a part): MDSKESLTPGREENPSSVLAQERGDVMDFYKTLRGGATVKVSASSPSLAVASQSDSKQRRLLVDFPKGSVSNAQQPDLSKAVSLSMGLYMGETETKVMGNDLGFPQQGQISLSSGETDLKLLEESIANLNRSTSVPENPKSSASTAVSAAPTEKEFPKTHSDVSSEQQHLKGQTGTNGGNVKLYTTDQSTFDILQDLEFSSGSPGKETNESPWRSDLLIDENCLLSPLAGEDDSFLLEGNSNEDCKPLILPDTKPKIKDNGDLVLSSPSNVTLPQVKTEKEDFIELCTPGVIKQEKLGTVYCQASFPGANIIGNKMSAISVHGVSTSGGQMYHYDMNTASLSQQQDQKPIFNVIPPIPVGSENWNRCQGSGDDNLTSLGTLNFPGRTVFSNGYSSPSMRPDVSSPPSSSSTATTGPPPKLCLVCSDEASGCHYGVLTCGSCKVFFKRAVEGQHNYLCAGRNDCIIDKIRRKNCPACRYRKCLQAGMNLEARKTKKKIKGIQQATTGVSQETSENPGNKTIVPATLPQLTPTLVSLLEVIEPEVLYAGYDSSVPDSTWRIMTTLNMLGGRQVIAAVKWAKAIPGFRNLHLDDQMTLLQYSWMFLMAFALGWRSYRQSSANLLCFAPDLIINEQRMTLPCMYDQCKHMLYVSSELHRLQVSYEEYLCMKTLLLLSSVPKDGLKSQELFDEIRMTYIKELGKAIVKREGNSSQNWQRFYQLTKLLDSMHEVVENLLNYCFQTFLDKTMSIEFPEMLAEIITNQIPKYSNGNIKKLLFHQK
Outline: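 Transiently transfected HepG2 cells express chimeric NR-GAL4 proteins acting on GAL4-UAS reporter units. Compounds are applied for 24 h. mRNA induction over DMSO is measured by capillary electrophoresis.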

[12] = ATG_M_06_TRANS: Attagene TRANS-FACTORIAL HepG2 Assay for M06 Transcription Factor (Internal Marker) (AID 2282983); details: HepG2 Attagene TRANS M06 internal marker reporter
Outline: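 In this multiplexed HepG2 system, compounds are incubated 24 h with cells carrying GAL4-UAS reporter units. Reporter RNA is amplified and resolved by capillary electrophoresis, and induction is scored against DMSO.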

[13] = biological target: Nuclear receptor subfamily 4 group A member 2 (Homo sapiens) (UniProt P43354); assay: ATG_NURR1_TRANS: Attagene TRANS-FACTORIAL HepG2 Assay for human Nuclear Receptor Related Protein 1 (NURR1) (AID 2282985); details: HepG2 Attagene TRANS reporter, mRNA readout
Nuclear receptor subfamily 4 group A member 2 (Homo sapiens), sequence (P43354 whole entry, looked up): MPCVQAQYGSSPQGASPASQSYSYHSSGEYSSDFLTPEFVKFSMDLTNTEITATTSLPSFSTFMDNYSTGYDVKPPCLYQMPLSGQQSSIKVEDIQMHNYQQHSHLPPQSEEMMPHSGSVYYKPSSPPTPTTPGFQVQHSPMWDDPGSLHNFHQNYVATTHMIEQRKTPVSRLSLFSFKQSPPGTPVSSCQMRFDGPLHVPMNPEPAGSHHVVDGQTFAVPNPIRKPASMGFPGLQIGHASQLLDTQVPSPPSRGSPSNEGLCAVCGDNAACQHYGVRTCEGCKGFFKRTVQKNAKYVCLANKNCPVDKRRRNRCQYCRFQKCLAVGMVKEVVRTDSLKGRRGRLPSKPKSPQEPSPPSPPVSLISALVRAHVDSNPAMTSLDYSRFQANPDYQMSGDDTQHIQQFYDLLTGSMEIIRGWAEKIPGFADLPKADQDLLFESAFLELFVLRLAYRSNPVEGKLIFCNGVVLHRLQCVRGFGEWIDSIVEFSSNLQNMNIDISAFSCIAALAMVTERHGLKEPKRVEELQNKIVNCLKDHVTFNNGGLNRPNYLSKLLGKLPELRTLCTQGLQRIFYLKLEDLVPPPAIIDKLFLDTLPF
Outline: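 Endpoint: reporter mRNA increase relative to DMSO. HepG2 cells transfected with reporter units, treated 24 h; RNA processed by RT-PCR, labelling, HpaI digestion and capillary electrophoresis.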

[14] = biological target: Transcriptional activator Myb (Homo sapiens) (UniProt P10242); assay: ATG_Myb_CIS: Attagene CIS-FACTORIAL HepG2 Assay for human Myeloblastosis (Myb) Proto-Oncogene Transcription Factor (AID 2282986; active means hit-call score of the fitted dose curve at least 0.9, where 1 is the maximum; inactive means score below 0.9); details: HepG2 Attagene CIS-FACTORIAL Myb reporter transcription; actives raise or lower the signal
Transcriptional activator Myb (Homo sapiens), sequence (P10242 whole entry, looked up): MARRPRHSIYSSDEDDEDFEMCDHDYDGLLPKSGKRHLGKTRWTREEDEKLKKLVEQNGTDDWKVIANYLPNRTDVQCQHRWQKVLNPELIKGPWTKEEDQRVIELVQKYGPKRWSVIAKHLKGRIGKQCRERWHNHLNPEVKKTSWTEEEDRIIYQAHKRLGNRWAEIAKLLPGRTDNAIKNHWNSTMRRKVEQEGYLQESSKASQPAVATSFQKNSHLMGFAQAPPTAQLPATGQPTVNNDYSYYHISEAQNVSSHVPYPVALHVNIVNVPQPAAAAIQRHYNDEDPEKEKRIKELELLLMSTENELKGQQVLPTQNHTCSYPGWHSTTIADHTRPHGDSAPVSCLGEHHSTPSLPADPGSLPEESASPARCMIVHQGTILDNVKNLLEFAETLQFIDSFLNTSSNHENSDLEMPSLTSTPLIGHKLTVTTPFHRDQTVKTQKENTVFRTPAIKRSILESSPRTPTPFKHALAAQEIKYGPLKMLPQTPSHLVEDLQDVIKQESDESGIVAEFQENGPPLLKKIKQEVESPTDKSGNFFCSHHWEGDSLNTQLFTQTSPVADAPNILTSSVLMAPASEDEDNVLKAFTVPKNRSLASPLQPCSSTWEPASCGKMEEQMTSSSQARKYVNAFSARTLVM
Outline: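 Using HepG2 liver cells bearing transiently transfected cis-promoter reporter constructs, the assay measures induction or loss of reporter mRNA after 24 hours of dosing. Detection used fluorescently labeled RT-PCR products separated by capillary electrophoresis.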

[15] = biological target: Nuclear receptor subfamily 1 group I member 3 (Homo sapiens) (UniProt Q14994); assay: ATG_CAR_TRANS: Attagene TRANS-FACTORIAL HepG2 Assay for human Constitutive Androstane Receptor (CAR) (AID 2282969); details: HepG2 Attagene TRANS-FACTORIAL CAR reporter;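 further: activators raise reporter mRNA above DMSO so AC50 marks induction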
Nuclear receptor subfamily 1 group I member 3 (Homo sapiens), sequence (Q14994 whole entry, looked up, the tested form may be a part): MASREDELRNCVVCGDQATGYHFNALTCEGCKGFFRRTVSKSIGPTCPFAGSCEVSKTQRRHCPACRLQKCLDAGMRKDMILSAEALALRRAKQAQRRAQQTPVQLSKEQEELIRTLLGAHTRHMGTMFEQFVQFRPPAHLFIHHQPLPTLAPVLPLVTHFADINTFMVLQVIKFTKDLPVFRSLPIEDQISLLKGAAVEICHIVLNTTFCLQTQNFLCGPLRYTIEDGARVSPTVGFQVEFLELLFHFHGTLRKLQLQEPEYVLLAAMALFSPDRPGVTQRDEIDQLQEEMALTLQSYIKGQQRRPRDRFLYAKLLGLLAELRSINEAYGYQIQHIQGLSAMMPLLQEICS
Outline: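 Transiently transfected HepG2, multiplex TRANS reporters (CAR-Gal4 chimera driving GAL4-UAS reporter). 24 h dosing. Readout: reporter transcript by RT-PCR + capillary electrophoresis, fluorescence intensity; positive direction vs DMSO.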

Measured: outcome

C=C(C)C1CCC(C)CC1O (configuration not stated)
inactive: [1] | [2] | [3] | [4] | [5] | [6] | [7] | [8] | [9]

CC(C=O)Cc1ccc(C(C)C)cc1 (configuration not stated)
inactive: [1] | [10] | [2] | [4] | [11] | [7] | [12] | [8] | [13] | [14] | [9]

CCC(=O)OCCC(C)CCC=C(C)C (configuration not stated)
inactive: [1] | [10] | [2] | [3] | [4] | [6] | [7] | [8] | [13] | [14] | [9]

CC(C)CCCCCCCOC(=O)c1ccc(C(=O)OCCCCCCCC(C)C)c(C(=O)OCCCCCCCC(C)C)c1
inactive: [1] | [10] | [15] | [2] | [3] | [11] | [5] | [7] | [8] | [14] | [9]

CC(=O)OCCOC(C)=O
inactive: [1] | [10] | [2] | [3] | [11] | [5] | [7] | [12] | [8] | [14] | [9]

O=C[C@@H](O)[C@H](O)[C@H](O)CO
inactive: [1] | [15] | [2] | [4] | [5] | [12] | [8] | [13] | [14] | [9]

N#Cc1ccc(CC(=NNC(=O)Nc2ccc(OC(F)(F)F)cc2)c2cccc(C(F)(F)F)c2)cc1
inactive: [1] | [10] | [15] | [2] | [3] | [4] | [11] | [6] | [14]
